# AmpC detergent: AmpC beta-lactamase inhibition with detergent present | P00811 | AmpC hydrolysis of nitrocefin, absorbance 480 nm, 0.01% Triton | Potency, µM (doses to about 114 µM), without a hit: top-dose activity change, negative = inhibition, actives largely listed as inhibitors | 0.041% of 370,000 active | AID 485294;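 also: 0% = no-compound wells and -100% = no-enzyme wells; nearly all actives have a fitted effect of over 25% in size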
# Target sequence (P00811 whole entry, looked up): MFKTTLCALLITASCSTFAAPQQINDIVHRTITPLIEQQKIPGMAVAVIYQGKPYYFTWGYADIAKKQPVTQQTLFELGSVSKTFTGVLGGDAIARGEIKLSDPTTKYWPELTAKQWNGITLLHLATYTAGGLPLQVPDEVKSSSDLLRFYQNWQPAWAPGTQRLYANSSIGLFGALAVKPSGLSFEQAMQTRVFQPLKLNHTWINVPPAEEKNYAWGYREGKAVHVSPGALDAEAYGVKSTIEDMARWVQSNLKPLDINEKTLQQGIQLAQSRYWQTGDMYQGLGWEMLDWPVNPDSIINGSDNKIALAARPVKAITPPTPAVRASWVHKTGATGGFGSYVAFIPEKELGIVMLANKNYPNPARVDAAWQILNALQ
#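 AmpC (5.3 nM in the dispensed reagent) in 20 mM phosphate pH 7.0 with 0.01% (detergent screen) or 0.0001% Triton X-100 was preincubated with compounds for 15 min at room temperature. Nitrocefin was then added from an 800 uM solution, and hydrolysis was followed at 480 nm.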
# Sm TGR block: inhibitors of Schistosoma mansoni thioredoxin glutathione reductase; Q962Y6; purified TGR, DTNB reduction, TNB absorbance 405 nm; Potency, µM (highest dose often 114 µM), for inactives: at the top dose activity change, negative = inhibition, actives largely listed as inhibitors; 3% of 360,000 active; AID 485364; also: nearly all actives have a fitted effect of over 60% in size
#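 Kinetic colorimetric format: TGR-catalysed, NADPH-driven DTNB reduction monitored via TNB absorbance. Enzyme dispensed at 20 nM; compound exposure 15 min at room temperature before reaction start.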
# AmpC inh no detg: blocks E. coli AmpC beta-lactamase in detergent-free assay | P00811 | AmpC nitrocefin hydrolysis, absorbance 480 nm, 0.0001% Triton | Potency, µM (highest dose often 57.1 µM), without a hit: top-dose activity change, negative = inhibition, usual class: inhibitors | 0.52% of 330,000 active | AID 485341;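 also: plate controls were no compound for no effect and no enzyme for full effect; nearly all actives have a fitted effect of over 20% in size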
#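 20 mM phosphate pH 7.0 + 0.01% (detergent screen) or 0.0001% Triton X-100; 5.3 nM AmpC reagent; cpd preinc 15 min RT; nitrocefin (800 uM stock) to start; A480 q20 s × 4 min; Activity was normalised to no-enzyme and no-compound control wells.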
# Numbers without * were called inactive; ? = inconclusive; . = no result shown. Sampled rows, rich in hits. Any-hit rate of the full collection: about 3.3%. Calls follow the shape of the dose curve; as a rule, active = well fitted curve in the direction sought with a large enough effect; inconclusive = small, poorly fitted or top-dose-only effect, or another doubt; inactive = no such curve, though single readings can be large; an effect the other way counts as inactive or inconclusive. Unless noted, % is scaled to controls: 0 for no effect and ±100 for the full control effect; potency is read from the fitted curve at half-maximal effect.
SMILES,AmpC detergent,Sm TGR block,AmpC inh no detg
Cc1cccc(CC(=O)NCCc2csc(-c3ccc(C(F)(F)F)cc3)n2)c1,2.7%,2.9%,.
CCOc1ccc(C(=O)OC(C)CN2CCN(C)CC2)cc1 (configuration not stated),-4.0%,-2.0%,5.1%
CCCCN(C(=O)c1cc(S(=O)(=O)N2CCOCC2)ccc1Cl)c1c(N)n(CC(C)C)c(=O)[nH]c1=O,-9.1%,-1.6%,-20.5%
COc1ccc(-c2nc(SCC(=O)NCc3ccccc3Cl)n[nH]2)cc1,-1.1%,-4.0%,.
CC(C)NC(=O)N(C)C[C@H]1Oc2ccc(NS(=O)(=O)c3ccc(F)cc3)cc2C(=O)N([C@H](C)CO)C[C@@H]1C,.,.,-9.8%
COc1ccc(N2CCC(CNS(=O)(=O)c3cccc(C(F)(F)F)c3)C2)cc1 (configuration not stated),-9.2%,31.6µM*,-18.8%
Cc1ccc(NC(=O)c2ccccc2NS(=O)(=O)c2ccc(Cl)s2)cc1S(=O)(=O)N1CCOCC1,-1.2%,-1.2%,-58.2%
Cn1cc(Cl)c(C(=O)Nc2nc3ccccc3s2)n1,0.6%,2.6%,2.7%
COc1ccc(C(C)=O)cc1COC(=O)c1cc2ccccc2cc1O,?,-29.8%,-1.9%
O=C(Cn1c(=O)n(Cc2ccco2)c(=O)c2c3c(sc21)CCCCC3)c1ccccc1,?,35.5µM*,-38.2%
c1coc(-c2nc(-c3ccco3)c(-c3ccco3)nc2-c2ccco2)c1,?,0.708µM*,-45.7%
Cc1ccc(CSc2ccc(-c3ccco3)nn2)cc1,-3.4%,?,-24.4%
CCOC(=O)N/N=C/c1ccc(N(CC)CC)cc1O,-2.8%,-0.9%,-20.6%
O=c1oc(Cc2ccccc2)nc2ccccc12,-0.8%,6.6%,-5.2%
Cc1nn(Cc2ccccc2)c(C)c1N,0.6%,0.4%,-17.3%
CCCc1ccc2oc(C(=O)N(C)Cc3nccs3)c(C)c2c1,1.5%,6.4%,149.4%
COc1ccc(C(=O)N/C(=C\c2ccco2)C(=O)OCc2ccco2)cc1,0.1%,28.2µM*,-36.0%
Cc1c(C#N)c(N)nc(Cl)c1C#N,1.4%,35.5µM*,3.1%
CCCN(CCC)CC(O)Cn1cc(/C=C/C(=O)c2ccc(OC)cc2)c2ccccc21 (configuration not stated),-5.7%,-20.4%,.
O=C(O)/C=C\C(=O)Nc1ccccc1C(=O)N1CCN(c2ccc(Cl)cc2)CC1,0.5%,50.1µM*,-11.4%
COc1ccc(/C=C2\C(=O)NC(=S)N(C)C2=O)cc1C,-3.5%,7.08µM*,-17.8%
Cc1nc2cc(C(=O)O)ccc2n1-c1ccc(C(C)C)cc1,-1.3%,-4.8%,.
O=C(COc1ccccc1[N+](=O)[O-])NCC1(N2CCOCC2)CCCCC1,.,.,32.0%
c1cc2c(cc1C1CCCCC1)c1c3n2CCN=C3CCC1,-12.7%,7.94µM*,152.2%
CCCC(=O)OCCNc1cc(Sc2nccn2C)c2nonc2c1[N+](=O)[O-],?,0.398µM*,-9.9%
SMILES,AmpC detergent,Sm TGR block,AmpC inh no detg
COC(=O)c1ccc(C2Nc3c(C)cccc3-c3cc(C)nn32)cc1 (configuration not stated),12.7%,-5.3%,.
Cc1ccccc1-c1nc(CS(=O)CC(=O)NC2CC2)c(C)o1 (configuration not stated),-4.6%,?,1.1%
CCOC(=O)C1=C(CN2CCN(C(=O)c3ccco3)CC2)NC(=O)NC1c1ccccc1 (configuration not stated),-3.5%,-27.4%,38.7%
O=C(NC(=S)NCc1ccco1)c1ccc(Br)cc1,-14.0%,50.1µM*,-35.8%
O=C(CNC(=S)NC(=O)c1cccs1)c1ccccc1,-11.8%,-3.1%,-12.5%
CCNC(=O)C1CC(=O)OC12CCCCC2 (configuration not stated),-0.2%,-27.8%,11.0%
O=C(NCC1CCCCC1)c1ccccc1[N+](=O)[O-],3.8%,7.7%,-0.2%
CCN1C(=O)[C@H]2[C@@H](c3ccc(-c4ccc(Cl)c(Cl)c4)c(OC)c3)N[C@@](C)(C(=O)OC)[C@H]2C1=O,?,39.8µM*,31.7%
C=CCn1c(SCC(=O)Nc2sccc2C(N)=O)nc2sc(C)c(C)c2c1=O,-2.5%,39.8µM*,-13.5%
CCn1c2c(c(=O)n3ncc(C(=O)Nc4ccc(F)c(Cl)c4)c13)CN(Cc1ccc(OC)cc1)CC2,1.0%,-21.1%,.
Cc1ccc(O)c(C(=O)CC(=O)c2cccc(F)c2)c1,-5.1%,4.6%,20µM*
COC(=O)C1Cc2c([nH]c3ccccc23)CN1 (configuration not stated),-11.9%,?,-15.4%
COc1ccc(-c2cc(OC(=O)c3ccccc3)c3c(C)oc(C)c3c(=O)c2)cc1OC,19.7%,?,.
CCc1ccccc1OCCSc1nnc(-c2cc(OC)c(OC)c(OC)c2)o1,1.2%,-12.8%,.
CC(=O)c1c(C)c(C)c2n1CCn1c(C)ccc1-2,2.0%,12.6µM*,0.5%
Cc1nnc(SCC(=O)Nc2cccc(Br)c2)s1,-10.8%,0.0%,-17.7%
CCCC(C)CO (configuration not stated),0.4%,-1.4%,2.7%
COc1ccc(-n2nnnc2S(=O)(=O)Cc2ccc(C(=O)O)cc2)cc1,-13.1%,12.6µM*,-9.9%
Cc1cc(Br)ccc1NC(=O)CNC(=O)Cn1ncc(Cl)c(Cl)c1=O,4.1%,1.41µM*,-21.2%
O=C(C1=C[C@H](c2csc3ccccc23)C[C@H](OCc2ccc(CO)cc2)O1)N1CCN(Cc2ccc3c(c2)OCO3)CC1,-1.7%,-15.6%,53.0%
CCCCNC(=O)c1ccc(SCC(=O)N(CC)CC)c([N+](=O)[O-])c1,1.3%,7.1%,-5.6%
C=CCn1c(SCC(N)=O)nc2scc(-c3ccc(C)o3)c2c1=O,8.1%,17.8µM*,18.3%
Cc1ccc(S(=O)(=O)N2CN(Cc3ccco3)c3nc4ccccc4nc32)cc1,1.2%,22.4µM*,-29.3%
O=C1CC(N2CCC(c3nc4ccccc4[nH]3)CC2)C(=O)N1c1cccc(F)c1 (configuration not stated),-10.9%,?,-20.6%
Cc1ccc(/C=C/c2onc(C)c2S(=O)(=O)N2CCC(C(=O)Nc3cc(C)ccc3C)CC2)cc1,16.2%,-5.3%,.
CCN(CC)c1ccc(/C=N/Nc2ccc(C)cc2)c(O)c1,1.9%,3.98µM*,-40.2%
N#CC(C#N)=C1C=CC=CN1/C(=C\c1ccco1)C(=O)c1ccc(Br)cc1,?,2.24µM*,-15.8%
COc1cccc(C(=O)NC(=S)Nc2ccc(N(C)C)cc2)c1,-14.9%,15.8µM*,-40.1%
COc1ccc(N(CC(=O)NCCC2=CCCCC2)S(=O)(=O)c2ccc(C)cc2)cc1,0.8%,.,-8.2%
Cc1ccc(C2=NN(S(=O)(=O)c3ccccc3)C(c3ccco3)C2)cc1 (configuration not stated),10.5%,0.0%,-33.3%

# High-throughput results deposited in PubChem by National Center for Advancing Translational Sciences (NCATS).
